Sampled rows, rich in hits. Any-hit rate of the full collection: about 7.1%.
PTK2B oligo ant: blocks oligomerization of human Pyk2 in cells; Q293 cells, Pyk2 FERM NanoBiT luminescence; stronger effect = lower value; z-score (the deposit names both 25 µM and 10 µM); actives 0.83% (n = 99,000); AID 1347419;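 active = Z-score of -3 or lower, scaled per plate to the spread of control and sample wells; inactive = z-score above -3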;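 also: negative z-score means lost luminescence so less FERM oligomerization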
M1 ag: agonists of M1 muscarinic receptor | AID 626 | B-score at 10 µM | actives 3% (n = 64,000) | CHO-M1 cells, Fluo-4 calcium fluorescence, agonist mode; stronger effect = higher value;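 active = fluorescence rise, raw or as B-score row- and column-corrected plate score, outside the 99.7% band of its plate's samples, either direction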
M1 antagonist: M1 muscarinic receptor (rat) antagonism; P08482; CHO-M1 cells, Fluo-4 calcium, ACh EC80 antagonist mode; stronger effect = lower value; B-score at 10 µM; actives 3.4% (n = 64,000);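 active = calcium fluorescence response, raw or row-and-column corrected B-score, differing from the plate sample mean either way at a set confidence level, mostly lower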
Target sequence (P08482 whole entry, looked up): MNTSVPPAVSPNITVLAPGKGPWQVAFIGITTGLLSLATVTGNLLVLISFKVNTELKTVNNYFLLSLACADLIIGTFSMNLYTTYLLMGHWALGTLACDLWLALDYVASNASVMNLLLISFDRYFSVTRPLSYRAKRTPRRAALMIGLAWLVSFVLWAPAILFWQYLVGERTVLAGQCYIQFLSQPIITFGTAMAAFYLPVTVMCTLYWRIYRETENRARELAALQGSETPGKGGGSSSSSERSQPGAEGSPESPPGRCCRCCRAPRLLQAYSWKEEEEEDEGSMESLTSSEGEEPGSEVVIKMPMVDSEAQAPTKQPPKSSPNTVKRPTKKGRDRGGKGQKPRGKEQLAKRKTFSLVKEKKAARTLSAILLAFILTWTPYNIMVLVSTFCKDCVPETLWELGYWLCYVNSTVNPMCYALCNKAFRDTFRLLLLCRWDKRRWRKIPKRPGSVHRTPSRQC
Cav3 T inh: inhibitors of human Cav3.2 T-type calcium channel | B-score at 10 µM | O95180 | actives 4% (n = 100,000) | Cav3.2-expressing cells, Fluo-4 calcium fluorescence FDSS; stronger effect = lower value | AID 449739;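 active = single-dose well whose peak fluorescence ratio is a statistical outlier from its plate by either plate-standardised score or position-corrected B-score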
M1 antag confirm: confirmation of rat M1 muscarinic receptor antagonists | shares compounds with M1 antagonist | calcium response (max-min fluorescence) at 10 µM | actives 43% (n = 1,700) | AID 677 | CHO-M1 cells, Fluo-4 calcium, ACh EC80 antagonism; stronger effect = lower value;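 active = calcium response below the same-plate mean of wells given acetylcholine alone at its 80%-effect dose, minus 3 SD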;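 also: raw fluorescence intensity difference in arbitrary instrument units and not normalized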
mGluR4 antag: selectivity test for M1 antagonists: human mGluR4 receptor; shares compounds with M1 antagonist; CHO-mGluR4 calcium flux, Fluo-4 fluorescence, glutamate EC80; stronger effect = lower value; fluorescence response (max-min) at 10 µM; actives 0.9% (n = 1,700); AID 678;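 active = fluorescence response below the plate's average for near-maximal glutamate wells, less 3 SD of those wells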;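 also: raw unnormalized fluorescence span taken in the window right after glutamate addition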
The depositor's hits bear a star; . = no result shown.

SMILES	PTK2B oligo ant	M1 ag	M1 antagonist	Cav3 T inh	M1 antag confirm	mGluR4 antag
CC(=O)Nc1cc2c(cc1NC(=O)Cn1nc(-c3ccc4c(c3)OCCO4)ccc1=O)OCCO2	0.71	.	.	-0.046	.	.
COc1cccc(CNC(=O)C2CCCN(c3nc4ccccc4o3)C2)c1 (centres undefined)	-0.02	-0.093	-1.9*	0.037	643	229
CC1CC(c2ccccc2)n2nc(NC(=O)c3ccco3)nc2N1 (centres undefined)	-0.91	0.14	0.032	-1.1	.	.
CC1=C(C)C(=O)NC(Nc2nc(C)c3cc(C)cc(C)c3n2)N1 (centres undefined)	.	0.9	-1.7	.	.	.
Cc1noc(C)c1S(=O)(=O)Nc1ccc(C(=O)N2CCN(c3ccc(Cl)cc3)CC2)cc1	1.5	2.9	-2.4*	.	487	233
C=CCOC(=O)C1=C[C@@H](c2coc3ccccc3c2=O)C[C@@H](OCCCCO)O1	.	.	.	0.75	.	.
Oc1cccc(Nc2nc(NCC3CCCO3)c3ccccc3n2)c1 (centres undefined)	-1.2	1.6	-3.9*	-0.87	357*	224
CCOC(=O)c1cnc2c(Cl)c(Cl)ccc2c1N1CCN(C)CC1	0.47	-0.52	-3.1*	2.2	511	211
COc1ccc(-n2nnc3c(SCC(=O)N4CCN(c5ccccc5)CC4)ncnc32)cc1	.	-0.8	-0.12	.	.	.
O=C(NC1CCCCCCC1)c1ccccc1O	-0.36	-0.22	-2.2*	.	607	268
O=C1C2CC=CCC2C(=O)N1c1n[nH]c(-c2ccccc2)n1 (centres undefined)	0.24	.	.	1.2	.	.
Cc1cccc(C2Nc3ccccc3C(=O)N2CCc2ccccc2)n1 (centres undefined)	-1.1	-0.64	-11*	-0.31	554	212
CCOC(=O)N1CCC(NC(=O)c2sc3nc4n(c(=O)c3c2C)CCCC4)CC1	0.33	0.58	-2.6*	0.69	612	279
Cc1ccc(S(=O)(=O)NCC(=O)OCC(=O)N2N=C(c3ccc(Cl)cc3)CC2c2ccco2)cc1C (centres undefined)	0.76	.	.	.	.	.
COc1ccc(-n2c(CCc3ccccc3)nnc2SCC(=O)NCc2ccccc2)cc1	-1.2	.	.	-3.4	.	.
O=C(CCNC(=O)c1ccc(Br)o1)NCc1ccccn1	0.61	0.074	-7.7*	0.53	648	144*
CCOC(=O)c1ccccc1NC1c2ccccc2C(=O)N1C1CCN(C(=O)OCC)CC1 (centres undefined)	.	0.51	-1.6*	-5.8*	384*	237
COCCNC(=O)c1cnn2c1NC(c1ccco1)CC2C(F)(F)F (centres undefined)	-0.07	.	.	-0.28	.	.
CCOc1cc(/C=C2/C(=N)N3OC(C)=CC3=NC2=O)ccc1OCCOc1ccccc1	1.5	.	.	0.29	.	.
N#Cc1nc(COc2ccccc2F)oc1N1CCCCCC1	-1.5	0.39	-1.9*	-5.9*	572	235
O=C(c1sc2cccc(F)c2c1Cl)N1CCN(c2ncccn2)CC1	-0.68	.	.	.	.	.
CCOc1cc(C=O)ccc1OCCSc1ccc(Cl)cc1	-1.2	.	.	0.4	.	.
Cc1noc(C)c1S(=O)(=O)N1CCC(C(=O)NCCN2CCC(C)CC2)CC1	0.13	1.2	-4.3*	-0.027	437	198
O=C(Cc1ccccc1)NCC1COc2ccccc2O1 (centres undefined)	0.58	.	.	-1.6	.	.
CCCCn1nnnc1NCc1ccc(N2CCCC2)cc1	0.1	-0.82	-3.7*	-1.1	544	240
SMILES	PTK2B oligo ant	M1 ag	M1 antagonist	Cav3 T inh	M1 antag confirm	mGluR4 antag
CCSc1nc2c([nH]c3ccccc32)c(=O)n1C	.	-0.12	-4.2*	.	443	214
Cc1noc(C)c1C(=O)N1CCN(C(=O)c2sc3cc(Cl)ccc3c2Cl)CC1	0.71	-0.24	-4*	2.4	659	229
Cc1ccc(/C=C/C(=O)N2CC(C)CC(C)C2)o1 (centres undefined)	-0.62	.	.	0.44	.	.
Cc1ccc(N2C(=O)N(CC(=O)N(C)Cc3ccccc3)C(=O)C2C)cc1 (centres undefined)	-0.51	.	.	0.14	.	.
CCCCn1c(C(C)NC(=O)CC)nc2ccccc21 (centres undefined)	.	0.47	0.0073	1.1	.	.
Oc1c(C(Nc2ccccn2)c2ccccn2)ccc2cccnc12 (centres undefined)	0.01	2.3	-3.6*	.	602	189
COc1ccc(S(=O)(=O)Cc2ccc(C(=O)NCCCN3CCc4ccccc4C3)o2)cc1	.	.	.	1.1	.	.
NC(=O)[C@H]1CC2(CC(c3cccc(NC(=O)COc4ccc(Cl)cc4)c3)=NO2)CN1C(=O)Cc1ccc([N+](=O)[O-])cc1 (some centres undefined)	.	.	.	-0.41	.	.
Cc1ccc(C(=O)N/C(=C\c2cccs2)C(=O)NCCc2c[nH]c3ccccc23)cc1	-1.1	.	.	.	.	.
COc1cc2c(cc1OC)C(=O)CC(C)S2 (centres undefined)	-0.12	.	.	0.18	.	.
O=C(NCCN1CCOCC1)c1ccc2c(c1)N(Cc1ccc(F)cc1)C(=O)CS2	.	0.47	-9.1*	.	398*	214
O=C(Nc1ccc2nc(-c3cccs3)c(-c3cccs3)nc2c1)N1CCOCC1	-1.9	0.16	-12*	-2.7	138*	206
CCCc1cc(C(=O)N2CCN(C(c3ccccc3)c3ccccc3)CC2)no1	.	0.17	-0.19	-2.1	.	.
CCOc1ccc(-c2nnc3ccc(SCc4ccc(C(=O)OC)o4)nn23)cc1	-1.9	0.046	-4*	-0.78	520*	227
Cc1ccc(C(c2nnnn2C2CCCC2)N2CCN3CCCC3C2)cc1 (centres undefined)	0.05	.	.	0.11	.	.
O=C(Nc1ccsc1C(=O)NC1CCCCC1)c1ccc(F)cc1	0.88	.	.	-0.37	.	.
COc1ccc(Br)cc1/C=N/NC(=O)c1nc(-c2ccccc2)n2c1CCCCC2	-2.2	.	.	-2.8	.	.
CC1=CC(C)(C)N=C(Nc2ccc(C)cc2)S1	-0.02	-0.13	-5*	-1.6	275*	218
Cn1c(=O)c(-c2cc(Br)ccc2N)nc2ccccc21	-1.3	.	.	.	.	.
COC(=O)c1ccc(OC)c(CSc2nnc(COc3ccccc3)o2)c1	-2.1	0.68	-0.41	-4	.	.
CCc1ccc(NC(=O)Nc2cccs2)cc1	0.22	-0.46	-2.3*	-0.089	569	215
Cn1c(-c2ccc(F)cc2)cnc1NCc1ccc(C#N)cc1	0.05	0.93	-3.4*	0.95	451	202
COc1ccc(CCn2nnnc2C(c2ccc(Cl)cc2)N2CCN(C)CC2)cc1OC (centres undefined)	-0.14	0.047	-3.1*	0.59	630	258
Cn1cc(CN2CCN(c3ccccc3)CC2)c2ccccc21	-0.47	-0.63	-4.3*	-0.96	459*	191
COc1ccc(C(C(=O)OC(C)CN(C)C)c2ccccc2)cc1 (centres undefined)	0.56	-0.14	-3*	0.65	333*	214
SMILES	PTK2B oligo ant	M1 ag	M1 antagonist	Cav3 T inh	M1 antag confirm	mGluR4 antag
O=C(NCCC1=CCCCC1)C1CCN(c2nc3ccccc3o2)CC1	0.54	.	.	-3.3	.	.
COc1ccccc1C(=O)NC(C)C(c1cccs1)N1CCOCC1 (centres undefined)	0.09	-0.29	-3.5*	1.7	656	249
CCOC(=O)Cn1c(=O)oc2cc(S(=O)(=O)Nc3ccc(N(CC)CC)cc3C)ccc21	.	-1.1	-0.19	-2.6	.	.
c1coc(CNc2nc(N3CCCCC3)nc3ccccc23)c1	-0.6	2.7	-1.5*	-4.3*	465	203
O=C(Nc1ccccc1-c1ccccc1)NC1CCN(CC(=O)N2CCOCC2)CC1	0.78	0.81	-6*	-0.43	323*	242
COc1cccc(CNC(=O)CCS(=O)(=O)c2cccs2)c1	1	.	.	0.056	.	.

Screens from PubChem BioAssay.
